# Bioassay records: PubChem, National Center for Advancing Translational Sciences (NCATS)
# The list is not random: actives were taken first. Their share in the collection is about 5%.
# LmPK inh = qHTS Assay for Inhibitors of Leishmania Mexicana Pyruvate Kinase (LmPK); Potency, µM (highest dose often 57.5 µM), without a hit: at the highest dose activity change, negative = inhibition, actives largely listed as inhibitors; hit rate 0.37% among 290,000; purified LmPK, Kinase-Glo ATP luminescence, 1 h; Q27686; AID 1721, 2009; also: potency is read from the fitted curve at half-maximal effect
# Target sequence (Q27686 whole entry, looked up): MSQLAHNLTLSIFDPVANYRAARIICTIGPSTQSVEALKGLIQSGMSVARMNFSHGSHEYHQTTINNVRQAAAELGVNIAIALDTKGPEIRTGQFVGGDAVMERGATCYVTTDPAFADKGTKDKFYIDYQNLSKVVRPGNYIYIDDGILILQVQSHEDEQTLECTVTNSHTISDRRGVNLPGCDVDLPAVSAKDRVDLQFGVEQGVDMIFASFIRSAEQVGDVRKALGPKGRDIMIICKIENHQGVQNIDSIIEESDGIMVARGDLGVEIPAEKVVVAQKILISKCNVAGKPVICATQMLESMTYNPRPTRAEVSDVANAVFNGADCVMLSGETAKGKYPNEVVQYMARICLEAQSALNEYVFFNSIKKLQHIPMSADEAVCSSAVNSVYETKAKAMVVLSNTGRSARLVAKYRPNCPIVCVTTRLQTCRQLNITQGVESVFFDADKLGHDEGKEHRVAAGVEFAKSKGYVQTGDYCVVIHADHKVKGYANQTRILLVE
#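 Purified LmPK (0.1 nM) with 0.5 mM PEP and 0.1 mM ADP in imidazole buffer pH 7.2 with MgCl2/KCl, 1 h at room temperature. ATP formed was read by luciferase luminescence and normalized to no-enzyme and uninhibited controls.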
# TbPYK inhibitor = qHTS of Trypanosoma Brucei Inhibitors; pyruvate kinase (Trypanosoma brucei), Q57TT1; TbPYK enzyme, Kinase-Glo Plus ATP luminescence, 45 min; Potency, µM (highest dose often 76.8 µM), for the others: at the highest dose activity, negative = inhibition, most hits filed as inhibitors; hit rate 0.12% among 410,000; AID 624173, 2012; also: potency is read from the fitted curve at half-maximal effect; nearly all actives have a fitted effect of over 50% in size
#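 TbPYK + substrate in 50 mM TEA pH 7.2, 100 mM KCl, 10 mM MgCl2, 0.05% BSA, 0.01% Tween-20; cpd pinned; ADP 130 uM final; 45 min RT; Kinase-Glo Plus 10 min; luminescence endpoint.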
# Vaccinia Venus = qHTS for Stage-Specific Inhibitors of Vaccinia Orthopoxvirus: Venus Reporter Primary qHTS; Vaccinia virus Venus reporter expression, fluorescence; AID 720580, 2013; Potency, µM (doses to about 36.5 µM), inactives show at the top dose activity change, negative = inhibition, actives largely listed as inhibitors; hit rate 0.46% among 330,000; calls by dose curve; tested in A549 cells; also: potency is read from the fitted curve at half-maximal effect; nearly all actives have a fitted effect of over 30% in size
# HCMV antiviral = qHTS Assay for inhibitors of the human cytomegalovirus (HCMV) | HFF cells, HCMV-luciferase reporter, 72 h; stronger effect = lower value | activity change, negative = inhibition, % at 57.5 µM | hit rate 4.5% among 410,000; in the data active = activity change below about -60%; inconclusive = no clear call, values can overlap the other calls; inactive = above about -39%
#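 HFF cells seeded 16 h at 37C, treated with compounds, infected with luciferase-reporter HCMV at MOI 1 PFU/cell; luciferase read at 72 h post infection, normalized to buffer-only and Salinomycin controls.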
# VACV mCherry inh = qHTS for Stage-Specific Inhibitors of Vaccinia Orthopoxvirus: mCherry Reporter Primary qHTS; hit rate 0.63% among 310,000; Potency, µM (titrated, usually from 36.5 µM), for the others: top-dose activity change, negative = inhibition, most hits filed as inhibitors; Vaccinia virus mCherry reporter infection, fluorescence; AID 720579, 2013; calls by dose curve; tested in A549 cells; also: potency is read from the fitted curve at half-maximal effect; nearly all actives have a fitted effect of over 35% in size
# * marks the source's active call; other numbers are inactive results; i = inactive; ? = inconclusive; · = no result shown; + = active, no number. Unless noted, calls follow the shape of the dose curve; as a rule, active = well fitted curve in the direction sought with a large enough effect; inconclusive = small, poorly fitted or top-dose-only effect, or another doubt; inactive = no such curve, though single readings can be large; an effect the other way counts as inactive or inconclusive. % is scaled to controls: 0 for no effect and ±100 for the full control effect.
SMILES,LmPK inh,TbPYK inhibitor,Vaccinia Venus,HCMV antiviral,VACV mCherry inh
CCc1nc2ccccc2c(C(=O)NCc2ccccc2)c1C,-4%,-2%,-8%,-68*,0%
Cc1ccc(C(=O)Nc2ccc(NC(=O)c3cccs3)cc2)cc1C,·,1%,-7%,-2,-6%
NC(=O)CC(NC(=O)Cc1cccc2ccccc12)c1ccc(NCCc2ccc(F)cc2)c([N+](=O)[O-])c1 (stereo not given),4%,-8%,?,-67*,-29%
CC(C)c1ccc(N2C(=O)NC(=O)/C(=C\C=C\c3ccco3)C2=O)cc1,21%,-13%,37%,-95*,i
CCOC(=O)C1(Cc2cccc(OC)c2)CCCN(C(=O)CNC(C)=O)C1 (stereo not given),3%,-1%,-2%,125,i
Cc1ccc(Nc2nc3nonc3nc2Nc2cccc(C(F)(F)F)c2)cc1Cl,·,1%,3.5µM*,-100*,3.5µM*
FC(F)(F)c1cc(CCN2CCNC[C@@H]2CC2CCCCC2)cc(C(F)(F)F)c1,·,-2%,?,-99*,?
COc1ccc(CCC(C)N2CCC(Oc3ccc(C(=O)N4CCCC4)cc3)CC2)cc1 (stereo not given),-9%,3%,-22%,-8,-1%
Cc1ccc2nc(-c3ccc(C)o3)c(NC3CCCC3)n2c1,·,·,-14%,·,-5%
O=C(NCCc1ccc2c(c1)OCCO2)c1cccc(F)c1,-3%,3%,-22%,-73*,-19%
Cc1ccc(-c2c[n+]3c(n2-c2ccccc2)SCC3)cc1,0%,4%,·,-73*,·
O=C1NCCCC1C(=O)NCCN1C(=O)CCC1=O (stereo not given),-6%,-6%,-12%,4,-12%
O=S(=O)(c1cccs1)N1CCN(CCOc2ccc(Cl)cc2)CC1,·,0%,·,-82*,·
O=C(O)CSCC(=O)Nc1ccc(Cl)cc1C(F)(F)F,-1%,-6%,-1%,-2,i
C/C(=N\NC(=O)c1ccc(C)cc1)c1c(C)[nH]n(-c2ccccc2)c1=O,4%,1%,·,-92*,·
CCc1ccc(S(=O)(=O)/N=C2\C=C(Nc3cccc(C(=O)O)c3)C(=O)c3ccccc32)cc1,-20%,-23%,-16%,12,?
Cc1ccsc1C(=O)NNC(=O)c1cccc(S(=O)(=O)N2CCCC2)c1,·,-1%,0%,+,i
Cc1ccccc1NS(=O)(=O)c1ccc(F)cc1,-6%,-2%,·,84,·
Cc1ccc(NC(=O)Cn2cc(C(=O)c3ccco3)c3ccccc32)c(C)c1,·,-8%,-20%,-73*,-24%
Cc1cc(C)nc(SCC(=O)NC2=NN=C(c3ccc(Br)cc3)CS2)n1,4%,?,·,-92*,·
Oc1ccc(CN2CCN(Cc3ccccc3)CC2)c2cccnc12,0%,-9%,·,52,·
CCC(C)N(CC(=O)Nc1cccc(C)c1C)C(=O)CCl (stereo not given),4%,-9%,?,·,4.5µM*
CCN(CC)S(=O)(=O)c1cccc(NC(=O)CNc2cccc(S(=O)(=O)N3CCCC3)c2)c1,1%,-6%,-30%,-88*,-17%
COC(=O)c1cc(NC(=O)CC2CCCC2)cc(C(=O)OC)c1,2%,-4%,-4%,-64*,10%
c1ccc2[nH]c(CCCCCc3nc4ccccc4[nH]3)nc2c1,·,4%,-20%,-21,i
SMILES,LmPK inh,TbPYK inhibitor,Vaccinia Venus,HCMV antiviral,VACV mCherry inh
O=C(Cc1ccc(Cl)cc1)N/N=C/c1ccc(O)c(O)c1,·,-10%,-9%,-34,-3%
Cc1[nH]n(-c2ccccc2)c(=O)c1C(=O)Nc1ccccc1,2%,0%,-4%,-15,-12%
CC1=C(c2ccc(C)c(C)c2)S(=O)(=O)N=C1N1CCC(C(=O)Nc2ccc(Cl)cc2)CC1,·,4%,-12%,-84*,-29%
O=C1C=CC(=O)N1Cc1ccccn1,·,2%,-3%,5,-8%
CCOc1ccccc1NC(=O)C(OC(=O)c1ccc(O)cc1)c1ccccc1 (stereo not given),1%,0%,?,31,-16%
Cc1ccc(-n2c(C)c([N+](=O)[O-])c3ccc(O)cc32)cc1,4%,·,·,?,·
COc1ccc(CN(CCCN2CCOCC2)C(=O)Nc2ccccc2)cc1OC,-7%,-2%,·,3,·
COC(=O)c1c(NC(=O)CCC(=O)O)sc2c1CCCCC2,2%,-8%,-16%,?,-7%
CC1CCCN(C(=O)c2ccc3c(=O)n(C4CCCC4)c(=S)[nH]c3c2)C1 (stereo not given),-22%,-15%,-11%,-62*,-1%
CC(C)NC(=O)c1ccccc1NC(=O)CN(c1ccc2c(c1)OCO2)S(C)(=O)=O,3%,-7%,0%,-16,-13%
O=C(NC(=S)NCc1ccccc1)c1ccc2c(c1)OCO2,-2%,-3%,-5%,41,-14%
COc1ccc(CNC(=O)C2Cc3cc(S(=O)(=O)N4CCCCCC4)ccc3N2C(C)=O)cc1 (stereo not given),·,3%,-5%,11,-2%
O=C(COc1cccnc1[N+](=O)[O-])NCCc1ccc(Cl)cc1,-12%,0%,-3%,-34,0%
COc1ccc2c(CNCC(C)c3ccccc3)c(C(=O)O)n(Cc3ccc(F)cc3Cl)c2c1 (stereo not given),·,-4%,?,35,?
C#Cc1ccc([C@H]2C=C(C(=O)OCC=C)O[C@@H](OCc3ccc(CO)cc3)C2)cc1,·,-4%,-8%,6,i
CC(=O)N1CCCc2ccc(NC(=O)c3ccc(C(F)(F)F)cc3)cc21,·,2%,-16%,-71*,-9%
Cc1ccc2cc(C#N)c(N3CCN(C(=O)c4cccs4)CC3)nc2c1,5%,-2%,-13%,25,i
O=[N+]([O-])c1ccc(CSc2nnc(Cc3ccccc3)n2-c2ccc(F)cc2)cc1,4%,-7%,-17%,?,-6%
CCOC(=O)N1CCN(C(=O)c2ccc(-n3c(=S)[nH]c4ccccc4c3=O)cc2)CC1,7%,-5%,-12%,-1,-12%
CN(C)/C=N/c1ncc(C(=O)c2ccc(Cl)cc2)s1,-15%,0%,·,-5,·
COc1ccc(CCNC(=O)c2ccc3c(Cl)c4c(nc3c2)CCCC4)c(OC)c1,·,-5%,-11%,-94*,-16%
CCOC(=O)c1[nH]cnc1N=Nc1c(O)ccc2ccccc12,?,-7%,155%,-97*,188%
Cc1ccc(S(=O)(=O)N2CCOC23CCN(S(=O)(=O)c2c(C)cc(C)cc2C)CC3)cc1,·,0%,-23%,-98*,i
